Our source for the inhibition values is ChEMBL document CHEMBL1961873, “Compounds: GSK PKIS; Assays: Nanosyn kinase panel” (2012).

Several values for one entry are separate records, joined by “and”; a condition that tells them apart may be missing. Equal entries are not always repeated.

For orientation: inhibition means the relative decrease from the control value, in per cent.

For assay [1], the target named is Protein kinase C gamma type (Homo sapiens) (UniProt P05129). As to conditions: at 1 µM.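 Also: each value is an averaged percent inhibition of the enzyme.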
Assay [2] deals with T1, Protein kinase C iota type (Homo sapiens) (UniProt P41743).
T1 sequence (whole entry): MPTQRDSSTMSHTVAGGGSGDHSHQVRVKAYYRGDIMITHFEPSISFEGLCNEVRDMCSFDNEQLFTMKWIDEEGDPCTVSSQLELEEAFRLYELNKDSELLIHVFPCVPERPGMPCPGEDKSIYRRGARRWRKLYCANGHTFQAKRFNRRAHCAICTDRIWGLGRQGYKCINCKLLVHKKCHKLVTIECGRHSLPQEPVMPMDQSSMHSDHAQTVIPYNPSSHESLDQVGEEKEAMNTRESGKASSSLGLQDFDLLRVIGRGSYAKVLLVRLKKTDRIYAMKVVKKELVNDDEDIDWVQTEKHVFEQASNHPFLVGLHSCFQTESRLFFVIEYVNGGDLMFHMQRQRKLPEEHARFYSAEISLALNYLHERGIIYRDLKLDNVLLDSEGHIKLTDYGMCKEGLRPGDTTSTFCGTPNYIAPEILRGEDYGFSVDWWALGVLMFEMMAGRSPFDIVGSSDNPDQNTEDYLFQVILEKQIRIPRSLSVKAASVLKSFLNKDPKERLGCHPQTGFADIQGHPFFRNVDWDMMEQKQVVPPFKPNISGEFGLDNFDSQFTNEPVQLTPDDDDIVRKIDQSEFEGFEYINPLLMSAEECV
The conditions noted are these: at 0.1 µM.

Assay [3] has as its target T1, Protein kinase C iota type (Homo sapiens). The conditions noted are these: at 1 µM.
Assay [4] deals with Protein kinase C theta type (Homo sapiens) (UniProt Q04759). The conditions noted are these: at 0.1 µM.
Protein kinase C theta type (Homo sapiens), sequence (Q04759 whole entry, looked up): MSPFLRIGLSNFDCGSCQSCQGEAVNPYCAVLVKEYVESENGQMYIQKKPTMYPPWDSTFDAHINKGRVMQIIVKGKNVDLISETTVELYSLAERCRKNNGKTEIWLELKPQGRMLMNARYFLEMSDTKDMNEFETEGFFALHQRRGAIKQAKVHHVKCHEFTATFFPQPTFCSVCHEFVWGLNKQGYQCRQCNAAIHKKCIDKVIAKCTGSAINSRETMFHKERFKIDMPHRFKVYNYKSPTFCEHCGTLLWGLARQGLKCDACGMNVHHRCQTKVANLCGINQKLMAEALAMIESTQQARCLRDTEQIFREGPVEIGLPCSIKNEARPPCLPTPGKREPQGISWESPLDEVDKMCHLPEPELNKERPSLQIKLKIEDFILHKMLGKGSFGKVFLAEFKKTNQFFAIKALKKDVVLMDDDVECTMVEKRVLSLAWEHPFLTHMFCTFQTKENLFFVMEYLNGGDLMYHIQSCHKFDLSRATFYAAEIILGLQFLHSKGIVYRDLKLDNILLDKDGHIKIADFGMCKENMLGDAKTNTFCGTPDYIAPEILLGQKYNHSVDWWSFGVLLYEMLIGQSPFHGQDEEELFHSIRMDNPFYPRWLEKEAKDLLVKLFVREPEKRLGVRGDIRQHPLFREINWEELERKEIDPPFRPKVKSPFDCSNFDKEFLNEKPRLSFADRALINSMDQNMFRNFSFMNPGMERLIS
Assay [5] shares this target. The conditions noted are these: at 1 µM.
Assay [6] has as its target Protein kinase C beta type (Homo sapiens) (UniProt P05771). The conditions noted are these: at 0.1 µM.
Assay [7] shares this target. As to conditions: at 1 µM.
Assay [8] has as its target T2, Serine/threonine-protein kinase D1 (Homo sapiens) (UniProt Q15139).
T2 sequence (whole entry): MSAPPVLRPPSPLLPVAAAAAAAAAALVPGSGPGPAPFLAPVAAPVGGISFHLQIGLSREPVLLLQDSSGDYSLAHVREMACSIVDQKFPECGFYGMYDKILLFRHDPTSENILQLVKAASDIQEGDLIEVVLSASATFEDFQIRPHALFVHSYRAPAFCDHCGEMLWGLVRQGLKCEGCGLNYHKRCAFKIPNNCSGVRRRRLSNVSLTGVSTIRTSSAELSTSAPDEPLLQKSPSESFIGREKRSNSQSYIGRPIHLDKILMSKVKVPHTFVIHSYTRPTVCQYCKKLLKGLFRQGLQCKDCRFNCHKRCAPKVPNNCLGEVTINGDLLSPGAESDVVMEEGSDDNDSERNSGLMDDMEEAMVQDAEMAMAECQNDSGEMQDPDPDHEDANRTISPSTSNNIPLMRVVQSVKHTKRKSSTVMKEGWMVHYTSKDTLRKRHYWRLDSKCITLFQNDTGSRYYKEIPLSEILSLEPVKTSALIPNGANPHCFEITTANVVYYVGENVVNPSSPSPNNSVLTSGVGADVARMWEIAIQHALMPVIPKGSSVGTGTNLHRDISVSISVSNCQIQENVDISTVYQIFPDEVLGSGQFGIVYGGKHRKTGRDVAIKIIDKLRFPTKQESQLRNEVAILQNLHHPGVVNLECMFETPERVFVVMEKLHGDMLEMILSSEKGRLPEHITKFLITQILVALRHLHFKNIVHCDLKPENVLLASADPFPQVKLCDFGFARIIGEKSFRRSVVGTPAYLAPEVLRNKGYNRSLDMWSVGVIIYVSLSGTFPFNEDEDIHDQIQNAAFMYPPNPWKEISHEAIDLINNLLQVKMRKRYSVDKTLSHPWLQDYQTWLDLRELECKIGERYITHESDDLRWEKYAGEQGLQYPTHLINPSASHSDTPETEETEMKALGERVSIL
As to conditions: at 0.1 µM.

Assay [9] deals with T2, Serine/threonine-protein kinase D1 (Homo sapiens). As to conditions: at 1 µM.
Assay [10] addresses T3, Serine/threonine-protein kinase D2 (Homo sapiens) (UniProt Q9BZL6).
T3 sequence (whole entry): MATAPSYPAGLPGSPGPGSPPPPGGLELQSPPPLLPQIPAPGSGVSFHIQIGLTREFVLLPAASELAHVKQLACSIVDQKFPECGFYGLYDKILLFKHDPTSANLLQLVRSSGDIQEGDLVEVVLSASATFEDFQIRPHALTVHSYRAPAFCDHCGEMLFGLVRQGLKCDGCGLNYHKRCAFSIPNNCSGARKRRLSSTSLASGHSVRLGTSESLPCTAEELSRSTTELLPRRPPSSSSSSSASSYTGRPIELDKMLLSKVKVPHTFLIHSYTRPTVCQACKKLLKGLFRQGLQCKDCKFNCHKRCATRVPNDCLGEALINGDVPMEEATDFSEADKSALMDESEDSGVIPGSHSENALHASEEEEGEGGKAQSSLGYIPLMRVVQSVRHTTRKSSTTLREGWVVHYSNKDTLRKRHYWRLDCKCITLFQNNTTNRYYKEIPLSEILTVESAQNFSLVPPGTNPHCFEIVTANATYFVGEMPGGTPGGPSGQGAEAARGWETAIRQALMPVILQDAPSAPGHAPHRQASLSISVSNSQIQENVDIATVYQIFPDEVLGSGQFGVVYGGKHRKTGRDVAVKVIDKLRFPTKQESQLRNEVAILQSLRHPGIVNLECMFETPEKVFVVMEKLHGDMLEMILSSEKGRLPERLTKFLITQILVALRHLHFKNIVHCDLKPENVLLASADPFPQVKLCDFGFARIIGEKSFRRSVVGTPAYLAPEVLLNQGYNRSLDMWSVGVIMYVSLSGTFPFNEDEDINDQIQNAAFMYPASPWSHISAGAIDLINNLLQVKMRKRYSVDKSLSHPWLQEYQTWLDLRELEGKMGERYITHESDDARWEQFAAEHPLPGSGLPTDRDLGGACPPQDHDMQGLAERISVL
As to conditions: at 0.1 µM.

Protein kinase C beta type (Homo sapiens), sequence (P05771 2-671 limits assumed): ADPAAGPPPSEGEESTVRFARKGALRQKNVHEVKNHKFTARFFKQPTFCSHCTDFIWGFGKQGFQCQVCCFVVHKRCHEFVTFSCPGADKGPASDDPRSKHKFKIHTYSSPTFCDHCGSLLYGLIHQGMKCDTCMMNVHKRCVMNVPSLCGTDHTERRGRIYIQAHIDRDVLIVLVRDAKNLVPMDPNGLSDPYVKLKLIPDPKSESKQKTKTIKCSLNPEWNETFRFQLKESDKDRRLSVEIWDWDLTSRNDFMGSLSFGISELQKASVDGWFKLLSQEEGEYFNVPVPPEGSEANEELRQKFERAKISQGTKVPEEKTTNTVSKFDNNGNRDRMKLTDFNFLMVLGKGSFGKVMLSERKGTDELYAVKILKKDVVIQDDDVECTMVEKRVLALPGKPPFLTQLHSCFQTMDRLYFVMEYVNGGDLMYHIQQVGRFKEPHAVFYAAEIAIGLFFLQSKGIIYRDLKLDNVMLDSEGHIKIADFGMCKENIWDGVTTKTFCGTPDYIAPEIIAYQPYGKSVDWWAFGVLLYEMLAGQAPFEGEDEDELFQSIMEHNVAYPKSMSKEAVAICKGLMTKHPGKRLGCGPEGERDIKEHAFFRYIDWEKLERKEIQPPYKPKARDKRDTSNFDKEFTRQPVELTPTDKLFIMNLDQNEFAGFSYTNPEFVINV

In the case of `NS(=O)(=O)c1cccc(N/C=C2\C(=O)Nc3ccccc32)c1`, the inhibition in assay [1] stood at 3.27%; in [2], 1.82%; in assay [3] it was 2.43%; in assay [4], 2.17%; in [5], 1.6%; in assay [6], 1.9%. In addition, the inhibition in assay [7] came out at 3.11%; in assay [8] it was 3.72%; in [9] it was 11%; in assay [10], 3.88%.
`CC1=C(C(=O)Nc2ccc3[nH]ncc3c2)C(c2ccc(F)cc2)N=C(c2ccc(C(F)(F)F)nc2)N1` (stereo not given): the inhibition in assay [1] worked out at 3.28%; in assay [2], 1%; in [3], 1.59%; in [4], 1.3%; in assay [5], 1.01%; in [6], 4.27%. For the same molecule, the inhibition in assay [7] was determined as 0.68%; in assay [8] it was 2.04%; in [9], 3.26%; in assay [10] it was 2.6%.
As for `CCCNc1cccc(-n2ncc3c(N/N=C/c4ccncc4)ncnc32)c1`, the inhibition in assay [1] was 5.49%; in assay [2] it was 3.86%; in [3], 12.5%; in assay [4] it was 1.36%; in [5] it was 2.98%; in [6] it was 3.39%. Besides, the inhibition was 3.89% in assay [7], 2.19% in assay [8], 1.22% in [9] and -2.37% in assay [10].
In the case of `N#Cc1cccc(Nc2ncc(-c3ccccc3)o2)c1`, the inhibition stood at 5.3% in assay [1]; 0.25% in [2]; 0.06% in assay [3]; 1.33% in [4]; 3.57% in assay [5]; 0.6% in assay [6]. The inhibition is 1.2% in assay [7], 5.32% in assay [8], 2.44% in assay [9] and 1.97% in [10].
Turning to `COc1cccc(Nc2nccc(-c3cnn4ncccc34)n2)c1`, the inhibition in [1] was 9.31%; in assay [2] it was -1.42%; in [3], -1.07%; in assay [4], 0.2%; in assay [5], 4.75%; in assay [6], 0.37%. Further, the inhibition in assay [7] is 7.43%; in [8], 4.01%; in assay [9] it was 38.2%; in assay [10], 2.78%.
As for `CS(=O)(=O)Nc1ccc(-c2ccc3c(NC(=O)C4CC4)n[nH]c3c2)cc1`, the inhibition in [1] was 4.43%; in assay [2], 0.75%; in assay [3], 3.13%; in [4], 1.56%; in assay [5], -0.36%; in [6] it was 1.18%. Moreover, the inhibition in assay [7] was found to be 1.78%; in assay [8] it was 2.7%; in [9] it was 4.68%; in assay [10], 3.14%.
Take `Cn1c(-c2nonc2N)nc2cnccc21`: the inhibition amounted to 2.78% in assay [1]; 1.03% in assay [2]; 3.76% in assay [3]; 1.13% in assay [4]; 3.08% in [5]; 1.16% in assay [6]. The inhibition in assay [7] came out at 5.62%; in [8] it was 3.06%; in [9] it was 14.8%; in assay [10], 2.42%.
Take `CS(=O)(=O)CCNCc1ccc(-c2ccc3ncnc(Nc4ccc(OCc5cccc(C(F)(F)F)c5)cc4)c3c2)o1`: the inhibition in assay [1] was -0.26%; in [2], 2.37%; in assay [3], 2.7%; in assay [4], 2.36%; in assay [5] it was 5.13%; in [6], 1.56%. Moreover, the inhibition stood at 3.15% in [7], 4.62% in assay [8], 6.2% in assay [9] and 5.3% in assay [10].
Take `O=C(O[C@H]1CN[C@H](C#Cc2cc3ncnc(Nc4ccc5c(cnn5Cc5ccccc5)c4)c3s2)C1)N1CCOCC1`: the inhibition was 1.11% in assay [1]; -1.84% in assay [2]; -0.97% in [3]; -0.32% in [4]; -1.1% in assay [5]; -0.16% in assay [6]. Moreover, the inhibition in assay [7] was -0.06%; in assay [8], 2.57%; in [9], 1.38%; in assay [10] it was 1.01%.
Take `Nc1ncnc2occ(-c3ccc(NC(=O)Nc4cc(C(F)(F)F)ccc4F)cc3)c12`: the inhibition in [1] is 4.25% and -2.46%; in assay [2], 1.22% and 0.26%; in [3], 2.9% and 0.4%; in assay [4], 0.8% and -1.06%; in assay [5] it was -0.69% and -1.44%; in assay [6], 0.86% and -0.64%. Moreover, the inhibition was 1.67% and 0.08% in [7]; 1.55% and -2.08% in assay [8]; 2.08% and -1.19% in [9]; 1.19% and -0.28% in [10].
With `COc1c(C(N)=O)cc(-c2ccc(Cl)cc2)cc1-c1ccc(S(N)(=O)=O)cc1`, the inhibition turned out to be 4.7% in [1]; 1% in assay [2]; 0.99% in [3]; 2.35% in [4]; 3.92% in assay [5]; 1.11% in assay [6]. Also, the inhibition in assay [7] amounted to 3.56%; in assay [8] it was 4.74%; in [9] it was 5.66%; in [10], 3.83%.
